Records with an inconclusive call do not appear. The source made the active and inactive calls. Calls come from the whole dose curve; as a rule, active = well fitted cell-killing curve with a large enough effect; inconclusive = small, poorly fitted or top-dose-only effect, or effect the other way; inactive = flat fitted curve, though single readings scatter.
Experiments:
Test in all cases: Primary qHTS to identify gynecologic anti-cancer compounds using libraries of approved drugs and bioactive compounds (AID 1345084); note: nearly all actives have a fitted effect of over 55% in size
[1] = tested on: C33A; details: Gynecologic cancer cell panel viability, ATPlite luminescence, 48 h; series mostly up to 57.5 µM
Summary of the method: (§1)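 48 h compound exposure at 37 C, 5% CO2; five-point qHTS. ATPlite luminescence readout of cell ATP.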

[2] = tested on: CAOV3; details: Gynecologic cancer cell panel viability, ATPlite luminescence, 48 h; series mostly up to 57.5 µM
Summary of the method: as §1

[3] = tested on: CASKI; details: Gynecologic cancer cell panel viability, ATPlite luminescence, 48 h; series mostly up to 57.5 µM
Summary of the method: as §1

[4] = tested on: Es-2; details: Gynecologic cancer cell panel viability, ATPlite luminescence, 48 h; series mostly up to 57.5 µM
Summary of the method: as §1

[5] = tested on: HeLa; details: Gynecologic cancer cell panel viability, ATPlite luminescence, 48 h; series mostly up to 57.5 µM
Summary of the method: as §1

[6] = tested on: Hek293T; details: Gynecologic cancer cell panel viability, ATPlite luminescence, 48 h, control line for the selectivity index; series mostly up to 57.5 µM
Summary of the method: as §1

[7] = tested on: JEG-3; details: Gynecologic cancer cell panel viability, ATPlite luminescence, 48 h; series mostly up to 57.5 µM
Summary of the method: as §1

[8] = tested on: OV90; details: Gynecologic cancer cell panel viability, ATPlite luminescence, 48 h; series mostly up to 57.5 µM
Summary of the method: as §1

[9] = tested on: PA-1; details: Gynecologic cancer cell panel viability, ATPlite luminescence, 48 h; series mostly up to 57.5 µM
Summary of the method: as §1

[10] = tested on: SKOV3; details: Gynecologic cancer cell panel viability, ATPlite luminescence, 48 h; series mostly up to 57.5 µM
Summary of the method: as §1

[11] = tested on: Tov-21-G; details: Gynecologic cancer cell panel viability, ATPlite luminescence, 48 h; series mostly up to 57.5 µM
Summary of the method: as §1

[12] = tested on: Tov112D; details: Gynecologic cancer cell panel viability, ATPlite luminescence, 48 h; series mostly up to 57.5 µM
Summary of the method: as §1
% is set by controls: 0 for no effect and ±100 for the full control effect.

CCC(C)/C=C(C)/C=C/C1=CC2=C(Cl)C(=O)C(C)(OC(C)=O)C(=O)C2=CN1C(CC(=O)O)C(=O)O (centres undefined)
inactive: Potency [1] | Potency [2] | outcome [3] | Potency [4] | Potency [5] | Potency [6] | Potency [7] | Potency [8] | Potency [9] | Potency [10] | Potency [11] | Potency [12]

COC(=O)[C@H](c1ccccc1Cl)N1CCC2SC(=O)C=C2C1 (some centres undefined)
inactive: Potency [1] | Potency [2] | outcome [3] | Potency [4] | Potency [5] | Potency [6] | Potency [7] | Potency [8] | Potency [9] | Potency [10] | Potency [11] | Potency [12]

C[C@@H]1O[C@@H](OC2C(CO)OC(OCC3OC(OC(=O)[C@]45CCC(C)(C)CC4C4=CCC6[C@@]7(C)CC[C@@H](O)[C@](C)(C(=O)O)C7CC[C@@]6(C)[C@]4(C)CC5)C(O)C(O)C3O)C(O)C2O)[C@H](O)[C@H](O)[C@H]1O (some centres undefined)
inactive: activity change, negative = cytotoxicity [1] 1.71% [at 11.6 µM] | activity change, negative = cytotoxicity [2] 16.7% [at 11.6 µM] | activity change, negative = cytotoxicity [3] -0.233% [at 11.6 µM] | activity change, negative = cytotoxicity [4] -9.93% [at 11.6 µM] | activity change, negative = cytotoxicity [5] 4.67% [at 11.6 µM] | activity change, negative = cytotoxicity [6] 5.6% [at 11.6 µM] | activity change, negative = cytotoxicity [7] 7.96% [at 11.6 µM] | activity change, negative = cytotoxicity [8] 8.36% [at 11.6 µM] | activity change, negative = cytotoxicity [9] 29.2% [at 11.6 µM] | activity change, negative = cytotoxicity [10] 5.25% [at 11.6 µM] | activity change, negative = cytotoxicity [11] 6.16% [at 11.6 µM] | activity change, negative = cytotoxicity [12] 2.63% [at 11.6 µM]

CN1CCN(C2=Nc3ccccc3Nc3ccc(O)cc32)CC1
inactive: Potency [1] | Potency [2] | outcome [3] | Potency [4] | Potency [5] | Potency [6] | Potency [7] | Potency [8] | Potency [9] | Potency [10] | Potency [11] | Potency [12]

COc1cc(C(O)C2COC(c3ccc(OC4OC(CO)C(O)C(O)C4O)c(OC)c3)C2CO)ccc1O (centres undefined)
inactive: Potency [1] | Potency [2] | outcome [3] | Potency [4] | Potency [5] | Potency [6] | Potency [7] | Potency [8] | Potency [9] | Potency [10] | Potency [11] | Potency [12]

C[C@@H]1CC[C@]2(C(=O)O[C@@H]3O[C@H](CO[C@@H]4O[C@H](CO)[C@@H](O[C@@H]5O[C@@H](C)[C@H](O)[C@@H](O)[C@H]5O)[C@H](O)[C@H]4O)[C@@H](O)[C@H](O)[C@H]3O)CC[C@]3(C)C(=CCC4[C@@]5(C)C[C@@H](O)[C@H](O)[C@@](C)(CO)C5CC[C@]43C)C2[C@H]1C (some centres undefined)
inactive: activity change, negative = cytotoxicity [1] -0.2% [at 11.6 µM] | activity change, negative = cytotoxicity [2] -4.15% [at 11.6 µM] | activity change, negative = cytotoxicity [3] 20.3% [at 11.6 µM] | activity change, negative = cytotoxicity [4] -3.91% [at 11.6 µM] | activity change, negative = cytotoxicity [5] 11% [at 11.6 µM] | activity change, negative = cytotoxicity [6] -0.706% [at 11.6 µM] | activity change, negative = cytotoxicity [7] 0.915% [at 11.6 µM] | activity change, negative = cytotoxicity [8] -1.43% [at 11.6 µM] | activity change, negative = cytotoxicity [9] 6.43% [at 11.6 µM] | activity change, negative = cytotoxicity [10] 21.1% [at 11.6 µM] | activity change, negative = cytotoxicity [11] 3.06% [at 11.6 µM] | activity change, negative = cytotoxicity [12] 3.29% [at 11.6 µM]

CCC(C)(C)C1CCc2c(sc(NC(=O)c3ccc(Br)cc3)c2C#N)C1 (centres undefined)
inactive: Potency [1] | Potency [2] | outcome [3] | Potency [4] | Potency [5] | Potency [6] | Potency [7] | Potency [8] | Potency [9] | Potency [10] | Potency [11] | Potency [12]

CCCSc1nc(NC2CC2c2ccc(F)c(F)c2)c2nnn(C3CC(OCCO)C(O)C3O)c2n1 (centres undefined)
inactive: Potency [1] | Potency [2] | outcome [3] | Potency [4] | Potency [5] | Potency [6] | Potency [7] | Potency [8] | Potency [9] | Potency [10] | Potency [11] | Potency [12]

COc1ccc(NC(=O)c2ccc(-c3ccc(C(N)=O)cc3C)cc2)cc1N1CCN(C)CC1
inactive: Potency [1] | Potency [2] | outcome [3] | Potency [4] | Potency [5] | Potency [6] | Potency [7] | Potency [8] | Potency [9] | Potency [10] | Potency [11] | Potency [12]

CC(=O)OC[C@]12[C@H](OC(C)=O)[C@H](OC(=O)c3ccccc3)[C@@H]3[C@@H](OC(C)=O)[C@]1(OC3(C)C)[C@H](C)C[C@H](OC(=O)c1ccccc1)[C@@H]2OC(=O)c1ccccc1
inactive: Potency [1] | Potency [2] | outcome [3] | Potency [4] | Potency [5] | Potency [6] | Potency [7] | Potency [8] | Potency [9] | Potency [10] | Potency [11] | Potency [12]

C[C@@H]1O[C@@H](O[C@H]2[C@H](O)[C@@H](O)[C@H](OC[C@H]3O[C@@H](OC(=O)[C@]45CCC(C)(C)C[C@H]4C4=CCC6[C@@]7(C)C[C@@H](O)[C@H](O)[C@@](C)(CO)C7[C@H](O)C[C@@]6(C)[C@]4(C)CC5)[C@H](O)[C@@H](O)[C@@H]3O)O[C@@H]2CO)[C@H](O)[C@H](O)[C@H]1O (some centres undefined)
inactive: activity change, negative = cytotoxicity [1] 15% [at 11.6 µM] | activity change, negative = cytotoxicity [2] -8.06% [at 11.6 µM] | activity change, negative = cytotoxicity [3] -1.59% [at 11.6 µM] | activity change, negative = cytotoxicity [4] -1.56% [at 11.6 µM] | activity change, negative = cytotoxicity [5] 13.5% [at 11.6 µM] | activity change, negative = cytotoxicity [6] -2.97% [at 11.6 µM] | activity change, negative = cytotoxicity [7] -6.46% [at 11.6 µM] | activity change, negative = cytotoxicity [8] -3.81% [at 11.6 µM] | activity change, negative = cytotoxicity [9] 2.94% [at 11.6 µM] | activity change, negative = cytotoxicity [10] -6.07% [at 11.6 µM] | activity change, negative = cytotoxicity [11] -3.2% [at 11.6 µM] | activity change, negative = cytotoxicity [12] -3.4% [at 11.6 µM]

C=CC(C)(CC/C=C(\C)C(=O)OC[C@H]1O[C@@H](OC(C)(C=C)CC/C=C(\C)C(=O)O[C@H]2[C@H](O)[C@@H](O)[C@H](OC(C)(C=C)CC/C=C(\C)C(=O)O)O[C@@H]2CO)[C@H](O)[C@@H](O)[C@@H]1O)O[C@@H]1O[C@H](CO)[C@@H](O)[C@H](O)[C@H]1O (some centres undefined)
inactive: activity change, negative = cytotoxicity [1] -1.99% [at 11.6 µM] | activity change, negative = cytotoxicity [2] -17.5% [at 11.6 µM] | activity change, negative = cytotoxicity [3] -16.7% [at 11.6 µM] | activity change, negative = cytotoxicity [4] -6.19% [at 11.6 µM] | activity change, negative = cytotoxicity [5] 2.2% [at 11.6 µM] | activity change, negative = cytotoxicity [6] -1.07% [at 11.6 µM] | activity change, negative = cytotoxicity [7] -1.18% [at 11.6 µM] | activity change, negative = cytotoxicity [8] 2.45% [at 11.6 µM] | activity change, negative = cytotoxicity [9] 1.36% [at 11.6 µM] | activity change, negative = cytotoxicity [10] 0.327% [at 11.6 µM] | activity change, negative = cytotoxicity [11] -2.47% [at 11.6 µM] | activity change, negative = cytotoxicity [12] 8.98% [at 11.6 µM]
